# Screening results from PubChem BioAssay.
# This is a sample that favours compounds with a hit; in the whole collection about 19% have one here.
# DT40 TDP1 CPT – growth inhibition of DT40 Tdp1-/-;hTDP1 cells with camptothecin (screen for TDP1 inhibitors) | chicken DT40 Tdp1-/-;hTDP1 cells + 20 nM CPT, ATP luminescence, 48 h | Potency, µM (titrated, usually from 46.2 µM), inactives show at the highest dose activity change, negative = growth inhibition, hits mostly inhibitors | 12% of 420,000 active; further: potency means the concentration at half of the fitted maximal effect; nearly all actives have a fitted effect of over 55% in size
#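 Chicken DT40 Tdp1-/- cells complemented with human TDP1, 400 cells/well, exposed to compounds plus 20 nM camptothecin for at least 48 h at 37 C; viability read as ATP content by CellTiter-Glo luminescence.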
# HT1080NT lethal – kills 2HG-producing HT-1080-NT fibrosarcoma cells | HT-1080-NT fibrosarcoma viability, CellTiter-Glo ATP luminescence, 48 h | Potency, µM (highest dose often 46.1 µM), for the others: at the top dose activity, negative = less viability, hits mostly cytotoxic | 1.6% of 360,000 active | AID 686970;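 further: NT is the 2HG producing partner of a matched IDH1 knockdown line; potency means the concentration at half of the fitted maximal effect; 0% = DMSO-treated cells and -100% = media-only wells without cells; nearly all actives have a fitted effect of over 55% in size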
#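 Viability by CellTiter-Glo luminescence after 48 h compound exposure at 37C of HT-1080-NT cells (750/well, RPMI, 5% FBS). % activity scaled between DMSO wells and medium-only wells, then curve-fitted and categorized by curve class.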
# TDP1 cell noCPT – qHTS for Inhibitors of human tyrosyl-DNA phosphodiesterase 1 (TDP1): qHTS in cells in absence of CPT; DT40 Tdp1-/- hTDP1 cells, no CPT, ATP luminescence, 48 h; Potency, µM (top dose mostly 46.2 µM), for inactives: at the highest dose activity change, negative = growth inhibition, actives largely listed as inhibitors; 15% of 420,000 active; AID 686978, 2013; further: potency means the concentration at half of the fitted maximal effect; nearly all actives have a fitted effect of over 55% in size
#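 Readout: luminescence from CellTiter-Glo after 30 min in the dark at RT. Cells: DT40 Tdp1-/- with stable hTDP1, 400/well. Exposure: compounds alone, ≥48 hr, 37 °C.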
# HT1080 IDH1KD tx – toxicity to HT-1080 IDH1 knockdown cells (counter line); AID 686971; Potency, µM (top dose mostly 46.1 µM), without a hit: at the top dose activity, negative = toxicity, usual class: cytotoxic; HT-1080 IDH1 knockdown viability, ATP luminescence, 48 h; 2% of 360,000 active;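 further: potency means the concentration at half of the fitted maximal effect; 0% = DMSO wells and -100% = cell-free medium wells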
#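 CellTiter-Glo luminescence after 48 h compound exposure at 37 degrees C of IDH1-knockdown HT-1080 cells in 5% FBS RPMI. %Activity scaled between DMSO wells and cell-free media wells, with curves fitted and assigned curve classes.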
# IL1B secr inh – inhibitors of inflammasome signaling (IL-1 beta secretion). THP-1 LPS/ATP IL-1B secretion, AlphaLISA, 16 h; stronger effect = lower value. activity change, % at 57.5 µM. 4.7% of 360,000 active. AID 743279; in the data active means activity change below about -50%; inconclusive means mostly about -30% to -49%
#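 THP-1 cells pretreated 1 hr with compounds (up to 57.5 uM final), then stimulated with LPS (250 ng/mL final) plus ATP (1.25 mM final); secreted IL-1B measured by AlphaLISA after 16 hr, decreased signal indicating inhibition.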
# * hit, by the source's call; u = inconclusive; x = no result shown; [ ] = remark or other dose. Unless noted, the call rests on the fitted dose curve; in most records, active means well fitted curve in the direction sought with a large enough effect; inconclusive means small, poorly fitted or top-dose-only effect, or another doubt; inactive means no such curve, though single readings can be large; an effect the other way counts as inactive or inconclusive. Unless noted, on the % scale 0 is the no-effect control and ±100 the full control effect.
SMILES,DT40 TDP1 CPT,HT1080NT lethal,TDP1 cell noCPT,HT1080 IDH1KD tx,IL1B secr inh
CC1c2ccccc2SC(CCCN(C)C)c2ccccc21 (stereo not drawn),16µM*,u,u,u,-52*
COC(=O)CC1(C(=O)OC)Oc2ccc(Br)cc2C(=O)N1c1cccc(Cl)c1Cl (stereo not drawn),3.7µM*,21µM*,6.5µM*,u,19
NNc1nnc(-c2ccccc2)c(-c2ccccc2)n1,13µM*,u,16µM*,u,8
Cc1cc([N+](=O)[O-])nn1CC(=O)NCc1ccco1,15%,15%,15%,7%,10
C[C@H]1CN([C@@H](C)CO)C(=O)CCCn2nncc2CO[C@@H]1CN(C)Cc1cccc(C(F)(F)F)c1,21µM*,-3%,23µM*,-4%,11
CSCCC(NC(=O)COc1ccccc1)C(=O)N(C)Cc1c(F)cccc1Cl (stereo not drawn),21µM*,-6%,12µM*,-4%,-6
CN(Cc1ccc(Br)s1)C(=O)CNC(=O)c1ccc2c(c1)OCO2,13%,-1%,-3%,1%,-12
CC(C)c1ccc(/C=C2\SC(N3CCOCC3)=NC2=O)cc1,u,1%,u,-29%,-65*
O=C(Cc1ccccc1)N1CCCC1c1ccccc1 (stereo not drawn),16µM*,1%,u,1%,32
CNC(C)C(=O)NC(C(=O)N1CCCC1C(=O)Nc1ccc2ncccc2c1)C(C)C (stereo not drawn),12%,2%,2%,-2%,17
O=C(/C=C/c1ccc(Cl)c([N+](=O)[O-])c1)Nc1cccc(NC(=O)c2ccco2)c1,u,u,u,u,-99*
Cc1nc(C(F)(F)F)ccc1C(=O)N1CCCCC1,-1%,6%,-2%,18%,x
CCOC(=O)c1cc(-c2ccc(C)cc2)n(CCC(=O)N2CCN(c3ccccn3)CC2)c1C,23µM*,4%,23µM*,4%,-56*
COC(=O)c1ccc(NC(=O)CN(CCc2ccccc2)S(=O)(=O)c2ccc(OC)cc2)cc1,u,x,21µM*,x,x
CCCCNC(=O)c1nc(C2CCN(S(=O)(=O)c3ccc(F)c(F)c3)CC2)oc1-c1ccccc1,10µM*,27%,6.5µM*,7%,6
Fc1cc2[nH]cnc2cc1Cl,6%,13%,1.8µM*,-1%,-2
O=C(Nc1ccccc1)c1ccc(=O)[nH]n1,-2%,14%,-3%,29%,0
Nc1c(C(=O)NCc2ccco2)c2nc3ccccc3nc2n1CCc1ccccc1,u,u,u,0%,-57*
COC(=O)c1ccc(-c2ccco2)n1Cc1nc(-c2ccc(OC)c(OC)c2)oc1C,23µM*,-26%,16µM*,u,u
Cc1ccc2c(c1)[C@@H]1[C@H](CO2)[C@H](c2ccccc2)[C@@]2(C)C(=O)N[C@H](C)C(=O)N12,-12%,10%,-11%,9%,4
O=C(Nc1ccc(N2CCN(C(=O)c3ccco3)CC2)cc1)c1ccccc1F,u,-2%,u,2%,-24
Cc1cc(C)n(-c2nc3ccccc3nc2N2CCN(C(=O)c3ccc(Cl)cc3)CC2)n1,u,-26%,u,u,-59*
N#CC1=C(N)C(C#N)(C#N)[C@H](c2ccncc2)[C@H]2CC3(CC=C12)OCCO3,u,-3%,-17%,-4%,7
C[C@@H]1CN([C@H](C)CO)C(=O)CCCn2nncc2CO[C@@H]1CN(C)S(=O)(=O)c1ccccc1F,-6%,-4%,u,-3%,13
CCCCN(CC)S(=O)(=O)c1ccc(C(=O)Nc2nnc(COC)o2)cc1,u,u,u,u,10
SMILES,DT40 TDP1 CPT,HT1080NT lethal,TDP1 cell noCPT,HT1080 IDH1KD tx,IL1B secr inh
COc1ccc(-c2c(C(C)=O)c(C)nc3sc4c(c23)NC(c2ccccc2)NC4=O)cc1 (stereo not drawn),1%,3%,-27%,6%,33
COc1cccc(CNC(=O)c2ccc3c(=O)n4nc(Nc5ccccc5)sc4nc3c2)c1,8.2µM*,x,u,x,x
Cc1cc(Cl)ccc1OCC(=O)NNC(=O)c1ccco1,-6%,-4%,-6%,-3%,-26
O=C(NCC(c1cccs1)S(=O)(=O)c1cccs1)c1cccc(F)c1 (stereo not drawn),16µM*,x,18µM*,x,x
COc1ccccc1OCC(=O)Nc1cccc(N(C)S(C)(=O)=O)c1,0%,10%,-18%,10%,-9
O=C(CSc1nc(=O)n2ccccc2n1)N1CCCc2ccccc21,-22%,-1%,1%,3%,8
COC(=O)C1=C(C)N(C)C(C)=C(C(=O)OC)C1c1ccccc1C,u,-4%,u,-6%,-1
